In PubChem BioAssay (EPA / NIEHS):
Values joined by “and” are separate entries in the source; they are usually repeats but may differ in a detail not shown here. Equal values may be shown once. Inconclusive results are not listed. Some structures have more than one record in an assay (separate samples or runs), and their calls can disagree. Active and inactive are the calls of the source. The calls were made as follows, unless noted: active = hit-call score of the fitted dose curve at least 0.9, where 1 is the maximum; inactive = score below 0.9.

Tests used:
[1] = TOX21_p53_BLA_p2_viability: Viability Assessment in the Tox21 HCT-116 p53 Agonism Beta-lactamase Assay, Phase 2 (AID 2283591; active = hit-call score of the fitted dose curve at least 0.9, where 1 is the maximum;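 also: actives lower the ATP signal meaning cytotoxicity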)
How it was run: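 Cytotoxicity readout: CellTiter-Glo ATP luminescence, 30 min at room temperature, after the beta-lactamase read. Cells were HCT116 exposed 16 h at 37C to compounds pin-transferred at 217-fold dilution from DMSO stocks.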

[2] = biological target: Cellular tumor antigen p53 (Homo sapiens) (UniProt P04637); assay: TOX21_p53_BLA_p2_ratio: Tox21 HCT-116 p53 Agonism Beta-lactamase Assay, Ratio, Phase 2 (AID 2283592; active = hit-call score of the fitted dose curve at least 0.9, where 1 is the maximum)
How it was run: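 First, HCT116 reporter cells settle for 5 h at 37C. Next, DMSO compound solutions are pinned in (217-fold dilution) and left 16 h. Finally, CCF4-AM substrate is loaded 2 h at room temperature and the 460/530 nm ratio read.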

[3] = TOX21_p53_BLA_p3_viability: Viability Assessment in the Tox21 HCT-116 p53 Agonism Beta-lactamase Assay, Phase 3 (AID 2283593; active = hit-call score of the fitted dose curve at least 0.9, where 1 is the maximum;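 also: cells exposed to compound for 16 h before reading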)
How it was run: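 Cellular ATP was quantified by CellTiter-Glo luminescence, read after 30 min at room temperature. Beforehand, HCT116 cells (4000/well) received compound 5 h post-seeding, 217-fold diluted from DMSO, then incubated 16 h at 37C.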

[4] = biological target: Cellular tumor antigen p53 (Homo sapiens) (UniProt P04637); assay: TOX21_p53_BLA_p3_ratio: Tox21 HCT-116 p53 Agonism Beta-lactamase Assay, Ratio, Phase 3 (AID 2283596; active = hit-call score of the fitted dose curve at least 0.9, where 1 is the maximum)
How it was run: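 Cells were seeded at 4000/well, rested 5 h at 37C, then dosed with DMSO compound solutions (217-fold dilution) for 16 h. CCF4-AM substrate was loaded for 2 h at room temperature, and the 460/530 nm emission ratio was fitted for gain of signal versus DMSO.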

[5] = biological target: Cellular tumor antigen p53 (Homo sapiens) (UniProt P04637); assay: TOX21_p53_BLA_p5_ratio: Tox21 HCT-116 p53 Agonism Beta-lactamase Assay, Ratio, Phase 5 (AID 2283599; active = hit-call score of the fitted dose curve at least 0.9, where 1 is the maximum)
How it was run: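 Beta-lactamase reporter ratio (blue 460 nm over green 530 nm, 405 nm excitation) after 2 h CCF4-AM loading, in HCT-116 cells exposed 16 h at 37 C to compounds pinned at 217-fold dilution. Increases relative to DMSO baseline scored.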

[6] = TOX21_p53_BLA_p5_viability: Viability Assessment in the Tox21 HCT-116 p53 Agonism Beta-lactamase Assay, Phase 5 (AID 2283600; active = hit-call score of the fitted dose curve at least 0.9, where 1 is the maximum)
How it was run: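 Decreased CellTiter-Glo luminescence denotes lost viability. Exposure: 16 h at 37C, 5% CO2, with compounds from DMSO stocks diluted 217-fold in wells of 4000 cells.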

[7] = CCTE_Shafer_MEA_dev_firing_rate_mean: CCTE's Neural Network Formation Assay for Mean Firing Rate, Shafer Lab (AID 2284031)
How it was run: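 Extracellular spike frequency, AUC over DIV 5–12 recordings, in rat cortical neuron MEA cultures dosed from plating; loss direction vs DMSO.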

[8] = CCTE_Shafer_MEA_dev_per_burst_spike_percent: CCTE's Neural Network Formation Assay for Percent of Spikes in a Burst, Shafer Lab (AID 2284032);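 as to AC50: fitted as a decrease in burst spike percentage below DMSO baseline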
How it was run: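 Value is trapezoidal AUC over recordings on days 5, 7, 9 and 12 of the well-mean fraction of spikes falling in single-electrode bursts; rat cortical cultures exposed continuously from plating, treatment renewed DIV 5 and 9, fitted downward against DMSO.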

[9] = CCTE_Shafer_MEA_dev_active_electrodes_number: CCTE's Neural Network Formation Assay for Number of Active Electrodes, Shafer Lab (AID 2284040; active = hit-call score of the fitted dose curve at least 0.9, where 1 is the maximum;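 also: potency for loss of active electrodes versus DMSO so lower counts are hits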)
How it was run: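 Developing rat cortical networks on MEAs, exposed DIV 0–12. Value is the AUC of active-electrode counts (≥5 spikes/min) from days 5, 7, 9, 12, relative to DMSO.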

[10] = CCTE_Shafer_MEA_dev_burst_rate: CCTE's Neural Network Formation Assay for Burst Rate, Shafer Lab (AID 2284042)
How it was run: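 Rat primary cortical cultures on PEI/laminin MEA; compound from plating, re-dosed at DIV 5, 9 media change. Single-electrode bursts/recording length, well mean of active electrodes; AUC over DIV 5–12 recordings; loss-of-signal vs DMSO.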

[11] = CCTE_Shafer_MEA_dev_bursting_electrodes_number: CCTE's Neural Network Formation Assay for Number of Bursting Electrodes, Shafer Lab (AID 2284043; active = hit-call score of the fitted dose curve at least 0.9, where 1 is the maximum;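 also: potency is for loss of bursting electrodes relative to DMSO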)
How it was run: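 Number of electrodes reaching ≥1 burst every 2 min was recorded at DIV 5, 7, 9 and 12 and collapsed as trapezoidal area under the curve. Cultures were rat cortical neurons on MEA plates, dosed continuously from plating with medium and treatment refreshed on DIV 5 and 9.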

[12] = CCTE_Shafer_MEA_dev_burst_duration_mean: CCTE's Neural Network Formation Assay for Mean Burst Duration, Shafer Lab (AID 2284045)
How it was run: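 Mean single-electrode burst duration (first to last spike), averaged over bursting electrodes per well, then integrated as area-under-curve across recordings at days 5, 7, 9 and 12. Rat cortical cultures on MEAs, compound present from plating, refreshed at feeds.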

[13] = CCTE_Shafer_MEA_dev_interburst_interval_mean: CCTE's Neural Network Formation Assay for Mean Interburst Interval, Shafer Lab (AID 2284046);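 also: well-mean interburst interval of bursting electrodes as AUC over four recording days; curve fitted for decrease in interburst interval relative to DMSO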
How it was run: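 Rat cortical neurons, 1.5 x 10^5 cells/well, 48-well MEA; compound from day 0 through DIV 12, media and treatment renewed DIV 5/9. Recordings DIV 5, 7, 9, 12; well-mean interburst interval → trapezoidal AUC, loss direction vs DMSO.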

[14] = CCTE_Shafer_MEA_dev_inter_network_spike_interval_mean: CCTE's Neural Network Formation Assay for Mean Inter-network Spike Interval, Shafer Lab (AID 2284047)
How it was run: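 Primary rat cortical neurons on PEI-coated 48-well MEAs (16 electrodes/well) were exposed from plating day 0 to DIV 12, with dosing renewed at DIV 5 and 9. Recordings at DIV 5, 7, 9, 12 were collapsed by trapezoidal AUC, loss-of-signal fit vs DMSO.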

[15] = CCTE_Shafer_MEA_dev_network_spike_number: CCTE's Neural Network Formation Assay for Number of Network Spikes, Shafer Lab (AID 2284048);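 also: synchronized bursts across electrodes counted on days 5 7 9 12 and integrated as AUC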
How it was run: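 Number of network spikes (coordinated firing across electrodes) recorded on days 5, 7, 9 and 12 and summarised as area under the curve. Rat cortical cultures on MEA, continuous compound exposure with full medium/treatment exchange at DIV 5 and 9.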

[16] = CCTE_Shafer_MEA_dev_network_spike_peak: CCTE's Neural Network Formation Assay for Mean Number of Electrodes in Network Spike, Shafer Lab (AID 2284049);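 also: fitted for loss of signal meaning fewer electrodes in network spikes than DMSO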
How it was run: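 Rat cortical primary culture, 1.5 x 10^5 cells/well, 48-well MEA (16 electrodes/well). Dosing day 0 through DIV 12, full media/compound exchange DIV 5, 9. AxIS adaptive spike detection; AUC over days 5/7/9/12; loss-of-signal vs DMSO.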

[17] = CCTE_Shafer_MEA_dev_spike_duration_mean: CCTE's Neural Network Formation Assay for Mean Spike Duration, Shafer Lab (AID 2284051);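 also: mean network spike duration pooled as area under curve over DIV 5 to 12 recordings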;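 as to AC50: potency for a decrease in mean network spike duration versus DMSO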
How it was run: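 Rat cortical primary cultures, 48-well MEA (16 electrodes/well); compound from plating, renewed DIV 5, 9. Network spike duration (AxIS adaptive detector) recorded DIV 5/7/9/12, combined as trapezoidal AUC; loss direction vs DMSO.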

[18] = CCTE_Shafer_MEA_dev_network_spike_duration_std: CCTE's Neural Network Formation Assay for Standard Deviation of Network Spike Duration, Shafer Lab (AID 2284052);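 also: hits are decreases in network spike duration SD versus DMSO vehicle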
How it was run: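 Rat cortical cultures, 1.5 x 10^5 cells/well, exposed continuously from plating to DIV 12 with media/compound renewal at DIV 5, 9. Spontaneous activity recorded DIV 5/7/9/12, AxIS adaptive spike detector; AUC across days; negative direction vs DMSO.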

[19] = CCTE_Shafer_MEA_dev_per_network_spike_spike_number_mean: CCTE's Neural Network Formation Assay for Mean Number of Spikes in a Network Spike, Shafer Lab (AID 2284053);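 also: fitted as decrease in spikes per network spike relative to DMSO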
How it was run: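 Rat cortical primary cultures on 48-well MEA; compound from day 0, re-dosed with full media change DIV 5, 9. Recorded DIV 5, 7, 9, 12; spikes in 0.05 s window at network-spike peak ÷ total network spikes; AUC; loss vs DMSO.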

[20] = CCTE_Shafer_MEA_dev_per_network_spike_spike_percent: CCTE's Neural Network Formation Assay for Percent of Spikes in a Network Spike, Shafer Lab (AID 2284054)
How it was run: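 Metric: fraction of spikes falling in a 0.05 s window at network-spike peaks. Recordings were made on days 5, 7, 9 and 12 and collapsed by trapezoidal AUC. Cultures were rat cortical neurons on MEA plates, dosed continuously from plating, re-dosed at media changes.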

[21] = UKN5_HCS_SBAD2_cell_viability: Viability Assessment in the University of Konstanz (UKN) Leist Lab Neurite Outgrowth Assay in human iPSC-derived immature Dorsal Root Ganglia Neurons (UKN5) (AID 2284056)
How it was run: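 iPSC-derived immature peripheral neurons (SBAD2) seeded on Matrigel with CHIR99021, SU5402 and DAPT, dosed 1 h later for 24 h. Viability from Hoechst H-33342 and calcein-AM live staining, high-content imaging; bidirectional fit versus DMSO.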

[22] = CCTE_Shafer_MEA_dev_LDH: CCTE's Lactate Dehydrogenase Assay for Cytotoxicity in the Neural Network Formation Assay, Shafer Lab (AID 2284068; active = hit-call score of the fitted dose curve at least 0.9, where 1 is the maximum;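 also: exposure for twelve days from plating with re-dosing on DIV 5 and 9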)
How it was run: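 Rat cortical primary neurons, MEA culture; dosing day 0–12, full medium plus compound exchange DIV 5, 9. Read-out: LDH enzyme activity, spectrophotometric. DMSO = negative control/baseline; signal loss → cytotoxicity.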

[23] = UKN5_HCS_SBAD2_neurite_outgrowth: University of Konstanz (UKN) Leist Lab Neurite Outgrowth Assay in human iPSC-derived immature Dorsal Root Ganglia Neurons (UKN5) (AID 2284070); conditions: actives raise or lower the signal
How it was run: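 Neurite outgrowth is quantified as calcein-AM-labelled neurite area in human iPSC-derived peripheral neurons treated for 24 h, starting 1 h after plating in medium with CHIR99021 (1.5 uM), SU5402 (5 uM) and DAPT (5 uM).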

[24] = CCTE_Shafer_MEA_dev_AB: CCTE's Alamar Blue Assay for Cytotoxicity in the Neural Network Formation Assay, Shafer Lab (AID 2284083; active = hit-call score of the fitted dose curve at least 0.9, where 1 is the maximum;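 also: resazurin reduction fluorescence as viability of cultured neurons; twelve days of exposure from plating with re-dosing on DIV 5 and 9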)
How it was run: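 Rat cortical primary cultures, 1.5 x 10^5 cells/well on MEA; continuous compound exposure over 12 days of network development, re-dosed with full medium change DIV 5 and 9. Alamar Blue fluorescence; loss of signal = cytotoxicity vs DMSO baseline.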

[25] = CCTE_Shafer_MEA_dev_mutual_information_norm: CCTE's Neural Network Formation Assay for Mutual Information Normalization, Shafer Lab (AID 2284091);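 also: mutual information between electrodes summarised as area under curve across four recording days; potency is for a decrease in mutual information relative to DMSO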
How it was run: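 Shared information across electrodes, tracked on days 5, 7, 9 and 12 of network development and collapsed as trapezoidal area under the curve. Rat cortical cultures were treated continuously from plating, with treatment renewed at feeds on DIV 5 and 9; DMSO baseline, negative-direction fit.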

[26] = CCTE_Shafer_MEA_dev_correlation_coefficient_mean: CCTE's Neural Network Formation Assay for Mean Correlation Coefficient, Shafer Lab (AID 2284093);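 also: well mean pairwise spike train correlation integrated as AUC over recording days 5 to 12; potency fitted for loss of correlation relative to DMSO vehicle wells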
How it was run: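 Rat cortical cultures, 1.5 x 10^5 cells/well, dosed from day 0 for 12 days. Spontaneous spikes recorded DIV 5/7/9/12; electrode-pair correlation coefficients averaged, AUC taken. Fit in loss direction vs DMSO.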

Cellular tumor antigen p53 (Homo sapiens), sequence (P04637 whole entry, looked up): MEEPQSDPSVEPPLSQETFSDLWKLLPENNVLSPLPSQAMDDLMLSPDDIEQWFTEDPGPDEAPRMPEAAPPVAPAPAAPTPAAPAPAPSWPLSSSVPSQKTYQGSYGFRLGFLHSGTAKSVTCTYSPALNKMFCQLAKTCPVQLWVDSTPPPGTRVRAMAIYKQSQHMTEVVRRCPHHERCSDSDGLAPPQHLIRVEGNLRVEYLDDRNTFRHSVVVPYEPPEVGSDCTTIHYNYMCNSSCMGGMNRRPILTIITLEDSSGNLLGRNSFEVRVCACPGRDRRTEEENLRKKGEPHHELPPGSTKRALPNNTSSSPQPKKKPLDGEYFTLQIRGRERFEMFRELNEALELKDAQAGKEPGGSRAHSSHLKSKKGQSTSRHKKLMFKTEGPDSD

Question: For `Brc1ccc(Oc2ccc(Br)cc2Br)c(Br)c1`, which outcome [1] is on record?
Answer: inactive

Question: And the outcome [2]?
Answer: inactive

Question: And the outcome [3]?
Answer: inactive

Question: What about the outcome [4] of the same molecule?
Answer: inactive

Question: And the outcome [5]?
Answer: inactive

Question: And the outcome [6]?
Answer: inactive

Question: What about the outcome [7] of the same molecule?
Answer: inactive

Question: And the AC50 [8]?
Answer: 14.2 µM (active)

Question: And the outcome [8]?
Answer: inactive

Question: What about the AC50 [9] of the same molecule?
Answer: 19.8 nM (active) and 10 µM (active)

Question: What about the outcome [10] of the same molecule?
Answer: inactive

Question: What about the AC50 [11] of the same molecule?
Answer: 22.5 nM (active) and 8.36 µM (active)

Question: And the outcome [12]?
Answer: inactive

Question: And the outcome [13]?
Answer: inactive

Question: What about the outcome [14] of the same molecule?
Answer: inactive

Question: And the outcome [15]?
Answer: inactive

Question: And the AC50 [16]?
Answer: 13.2 nM (active) and 10 µM (active)

Question: What about the AC50 [17] of the same molecule?
Answer: 15 µM (active)

Question: What about the outcome [17] of the same molecule?
Answer: inactive

Question: What about the outcome [18] of the same molecule?
Answer: inactive

Question: And the AC50 [19]?
Answer: 25.4 nM (active) and 4 µM (active)

Question: And the AC50 [20]?
Answer: 15.1 µM (active)

Question: And the outcome [20]?
Answer: inactive

Question: What about the outcome [21] of the same molecule?
Answer: inactive

Question: And the AC50 [22]?
Answer: 12.3 µM (active)

Question: And the outcome [22]?
Answer: inactive

Question: What about the outcome [23] of the same molecule?
Answer: inactive

Question: What about the AC50 [24] of the same molecule?
Answer: 8.31 µM (active)

Question: And the outcome [24]?
Answer: inactive

Question: And the AC50 [25]?
Answer: 13.4 nM (active) and 1.98 µM (active)

Question: And the AC50 [26]?
Answer: 92.3 nM (active) and 4.26 µM (active)
